The source of these data is PubChem BioAssay AID1835 (Johns Hopkins Ion Channel Center, 2009).

The whole screen tested about 2,400 compounds, of which about 750 (31%) were called active. The list shows a part of the results. A number with no mark means an inactive call.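 How the source made its calls: active means median signal gain over dofetilide-blocked control wells reaching their mean plus 3 SD, so readout 1 at least 0; inactive means the rest.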

The target in the test is Voltage-gated inwardly rectifying potassium channel KCNH2 (Homo sapiens) (UniProt Q12809). Kind of test: modulators restoring hERG flux under dofetilide – cell-based, thallium flux, duplicate retest, dofetilide IC70, confirmation (AID 1835). Particulars: hERG cell line, FluxOR thallium flux, dofetilide-blocked; at 10 µM; active compounds read high. (In general: The hERG channel carries a current that helps repolarise heart muscle cells.)
Chain of Voltage-gated inwardly rectifying potassium channel KCNH2 (Homo sapiens) (Q12809 whole entry, looked up): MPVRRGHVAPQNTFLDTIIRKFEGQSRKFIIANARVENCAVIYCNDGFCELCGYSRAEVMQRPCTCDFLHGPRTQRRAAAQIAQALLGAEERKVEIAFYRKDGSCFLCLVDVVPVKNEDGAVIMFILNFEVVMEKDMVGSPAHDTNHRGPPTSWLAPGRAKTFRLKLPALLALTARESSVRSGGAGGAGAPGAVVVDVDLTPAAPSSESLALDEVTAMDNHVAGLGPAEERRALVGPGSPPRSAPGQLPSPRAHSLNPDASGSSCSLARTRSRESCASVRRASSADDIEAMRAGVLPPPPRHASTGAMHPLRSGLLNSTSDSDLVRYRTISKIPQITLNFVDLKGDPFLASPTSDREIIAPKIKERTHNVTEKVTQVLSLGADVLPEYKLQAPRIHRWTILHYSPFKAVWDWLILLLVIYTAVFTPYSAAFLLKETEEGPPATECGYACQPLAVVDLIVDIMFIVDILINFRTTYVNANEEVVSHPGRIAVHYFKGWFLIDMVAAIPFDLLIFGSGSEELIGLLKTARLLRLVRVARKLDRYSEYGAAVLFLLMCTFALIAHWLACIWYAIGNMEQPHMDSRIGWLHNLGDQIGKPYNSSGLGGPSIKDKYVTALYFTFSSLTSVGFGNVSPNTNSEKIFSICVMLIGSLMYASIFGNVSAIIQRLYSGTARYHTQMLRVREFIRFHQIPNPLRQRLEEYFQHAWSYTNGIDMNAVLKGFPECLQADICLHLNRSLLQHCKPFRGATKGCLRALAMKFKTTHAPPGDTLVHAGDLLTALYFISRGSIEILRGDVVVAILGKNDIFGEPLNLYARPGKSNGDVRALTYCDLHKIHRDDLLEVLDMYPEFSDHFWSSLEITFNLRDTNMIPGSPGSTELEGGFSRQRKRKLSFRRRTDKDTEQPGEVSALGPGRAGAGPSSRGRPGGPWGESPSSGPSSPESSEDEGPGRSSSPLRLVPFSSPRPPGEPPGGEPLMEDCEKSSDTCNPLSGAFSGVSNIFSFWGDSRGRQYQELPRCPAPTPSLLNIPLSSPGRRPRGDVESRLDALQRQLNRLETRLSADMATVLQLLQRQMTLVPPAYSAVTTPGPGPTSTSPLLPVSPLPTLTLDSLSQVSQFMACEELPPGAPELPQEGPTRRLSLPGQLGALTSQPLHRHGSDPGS
Take `O=c1ccc(N=Nc2ccccc2)ccc1O`: the activity increase over dofetilide control, less the hit threshold was 68% (active). `CCOc1ccc(NC(=O)CS(=O)CC(=O)NC2CCCc3ccccc32)cc1` (stereo not drawn): the activity increase over dofetilide control, less the hit threshold is -7%. As for `CC1CN(C(=S)NC(=O)c2ccc(Cl)cc2)CC(C)O1` (stereo not drawn), the activity increase over dofetilide control, less the hit threshold is 5% (active).

As to `C/C(=C/CCC(C)C1CCC2(C)C3CCC4C(C)(C)C(=O)CCC4(C)C3=CCC12C)C(=O)O` (stereo not drawn), the activity increase over dofetilide control, less the hit threshold was 15% (active). As to `Nc1nc2c(s1)CCCCCCCCCC2`, the activity increase over dofetilide control, less the hit threshold is -11%.

Consider `CCCCC1(O)CC(C(F)(F)F)=NN1C(=O)COc1ccccc1` (stereo not drawn), for which the activity increase over dofetilide control, less the hit threshold is 4% (active). For `CCCSC(=S)c1c(C)[nH]n(-c2ccccc2)c1=O`, the activity increase over dofetilide control, less the hit threshold was 0%. Regarding `C=CCN(c1cccc(C(F)(F)F)c1)S(=O)(=O)c1cccc(C(=O)OCC(=O)Nc2ccccc2)c1`, the activity increase over dofetilide control, less the hit threshold was -6%. Consider `O=C(/C=C/c1ccccc1)Nc1ccc(C(=O)N2CCCCC2)cc1`, for which the activity increase over dofetilide control, less the hit threshold is -14%. With `Cc1ccc(NC2=CC(=O)OC(C)C2)cc1` (stereo not drawn), the activity increase over dofetilide control, less the hit threshold is -4%.

Consider `CCCCC(CC)CNC(=O)Cn1c(=S)[nH]c2ncccc2c1=O` (stereo not drawn), for which the activity increase over dofetilide control, less the hit threshold was -12%. In the case of `CC[C@@H](C(=O)[C@@H](C)[C@@H](O)[C@H](C)CCc1ccc(C)c(O)c1C(=O)O)[C@H]1O[C@](CC)([C@H]2CC[C@](O)(CC)[C@H](C)O2)C[C@@H]1C`, the activity increase over dofetilide control, less the hit threshold is 93% (active). As to `CC(/C=C1\N=C(SCc2ccccc2Cl)SC1=O)=C\c1ccccc1`, the activity increase over dofetilide control, less the hit threshold is -9%. With `Cc1ccc(C(=O)CC(=O)c2cccc(F)c2)c(O)c1` the figure was 1% (active); with `O=c1cc(O)c2sc(Nc3ccc(F)c(Cl)c3)nc2[nH]1`, -15%; with `CCSc1nc(=S)cc(C)[nH]1`, 49% (active). For the compound `CCOC(=O)c1nnn(CC(=O)Nc2ccccc2OC)c1C(=O)OCC`, the activity increase over dofetilide control, less the hit threshold is -3%. Turning to `Cc1ccc(-c2csc(=S)[nH]2)cc1`, the activity increase over dofetilide control, less the hit threshold is 95% (active). In the case of `CC(C)(C)NC(=O)C(=O)NNC(=O)COc1ccc(Br)cc1`, the activity increase over dofetilide control, less the hit threshold is 33% (active).

With `Cc1cc(=O)oc2cc(OCC(=O)OCC(=O)NC(C)C)ccc12`, the activity increase over dofetilide control, less the hit threshold is -22%. Regarding `COc1ccc(C(=O)NNC(=O)C(=O)Nc2cccc3ccccc23)cc1`, the activity increase over dofetilide control, less the hit threshold was 51% (active). Regarding `COc1cc2c(cc1OC)C(C)N(C(=S)NC(=O)c1ccccc1)CC2` (stereo not drawn), the activity increase over dofetilide control, less the hit threshold was -18%.

As to `O=C(CCc1ccccc1Cl)Nc1ccc(S(=O)(=O)N2CCOCC2)cc1`, the activity increase over dofetilide control, less the hit threshold was -6%. Take `CCCCOC(=O)Cn1c2ccc(OC)cc2c2nc3ccccc3nc21`: the activity increase over dofetilide control, less the hit threshold is -28%. Take `Cn1cc(/C=C2\SC(=O)NC2=S)c2ccccc21`: the activity increase over dofetilide control, less the hit threshold is -24%. Next, `COc1ccc(Cl)cc1C(=O)Nc1cccnc1Cl`: -8%; `CCOC(=O)/C(C)=N/NC(=O)c1cccc([N+](=O)[O-])c1`: 3% (active).

`COc1cccc(C(=O)CC(=O)C(=O)Nc2ccc(C)cc2Cl)c1`: the activity increase over dofetilide control, less the hit threshold is 50% (active). On to `Cc1ccc(C(=O)N2CCN(c3ccccc3)CC2)cc1S(=O)(=O)N1CCCC1`, for which the activity increase over dofetilide control, less the hit threshold was 19% (active).

With `O=C(c1ccc(C(F)(F)F)cc1)C1CCCN(C(=O)CCc2ccncc2)C1` (stereo not drawn), the activity increase over dofetilide control, less the hit threshold was -7%. In the case of `Nc1nonc1-n1nnc(C(=O)N/N=C/c2cccc(Cl)c2Cl)c1CN1CCCC1`, the activity increase over dofetilide control, less the hit threshold was 5% (active). Next, `CN(C(=O)CCc1ccccc1)c1nnc(-c2ccncc2)s1`: -24%; `CC1Oc2ccccc2N(CC(=O)N2CCCCCC2)C1=O` (stereo not drawn): -19%; `CCN(CC)CCOC(=O)C(c1ccccc1)c1ccccc1`: -6%. Consider `CCOc1ccc2nc(/N=C/c3nc(-c4ccccc4)oc3O)sc2c1`, for which the activity increase over dofetilide control, less the hit threshold is 4% (active).

As for `Cc1cc(=O)oc2c3c(cc(OCC(=O)N[C@@H](Cc4ccccc4)C(=O)O)c12)OC(C)(C)CC3`, the activity increase over dofetilide control, less the hit threshold was -3%. Consider `Cc1nn(-c2ccc(Cl)nn2)c(=O)c2ccccc12`, for which the activity increase over dofetilide control, less the hit threshold is -12%. For the compound `Cc1nc(NC(=S)NC(=O)COc2ccc(Cl)cc2)ccc1Br`, the activity increase over dofetilide control, less the hit threshold was 0%. On to `O=C(C1CC(=O)N(c2ccc3c(c2)OCCO3)C1)N1CCCC(C(F)(F)F)C1` (stereo not drawn), for which the activity increase over dofetilide control, less the hit threshold is -15%. `O=C(NC(=S)Nc1ccccc1)c1ccc(Br)o1`: the activity increase over dofetilide control, less the hit threshold is 5% (active). With `CCC(C)NC(=O)CSc1ncnc2sccc12` (stereo not drawn) the figure was -7%; with `Cc1cc2[nH]c(=O)c(=O)[nH]c2cc1S(=O)(=O)N1CCN(c2cccc(C)c2C)CC1`, -5%. For the compound `CC(=O)OCC1O[C@@H](O[C@@H]2C[C@H]3C(C)(C)[C@H](OC(C)=O)CC[C@]3(C)[C@H]3CC[C@]45C[C@]4(CC[C@H]5[C@@H](C)C[C@@H](O)[C@H](O)C(C)(C)O)[C@@]32C)[C@H](O)[C@@H](O)[C@@H]1O` (stereo partly drawn), the activity increase over dofetilide control, less the hit threshold was 12% (active). In the case of `O=C(O)CSCc1c(F)cccc1Cl`, the activity increase over dofetilide control, less the hit threshold is -7%.

For `COc1ccc(NS(=O)(=O)c2ccc3ccccc3c2)c2ncccc12`, the activity increase over dofetilide control, less the hit threshold was -20%. As to `O=C1c2ccccc2NC(c2ccc(Br)s2)N1O` (stereo not drawn), the activity increase over dofetilide control, less the hit threshold is 41% (active).

Regarding `O=c1c2cc(Br)ccc2nc(-c2ccc([N+](=O)[O-])cc2)n1O`, the activity increase over dofetilide control, less the hit threshold was 47% (active). Regarding `Cc1ccc(/C=N/Nc2ccc(C(=O)O)cc2)o1`, the activity increase over dofetilide control, less the hit threshold is 1% (active). For `COc1cc(OC)cc(C(=O)NC(=S)N(Cc2ccccc2)C(C)C)c1`, the activity increase over dofetilide control, less the hit threshold is 30% (active). Turning to `O=C(NC(=S)Nc1cccc([N+](=O)[O-])c1)c1ccco1`, the activity increase over dofetilide control, less the hit threshold is -16%. `O=C(NC(=S)N1CCN(C/C=C/c2ccccc2)CC1)c1ccc(Cl)nc1`: the activity increase over dofetilide control, less the hit threshold is -7%. On to `COc1ccccc1C(=O)NNC(=O)C(=O)Nc1cccc(Cl)c1C`, for which the activity increase over dofetilide control, less the hit threshold was 100% (active). With `COCCn1c(SCC(=O)Nc2cc(C)cc(C)c2)nc2ccccc2c1=O` the figure was -9%.
